Data taken from PubChem BioAssay.
Active and inactive are the calls of the source. Unless noted, no rule for the calls is given here.

Experiments:
[1] = resazurin metabolic signal in HepG2 cells – cell-based, resazurin fluorescence, 24 h, PK04 Diversity Set, profiling panel (AID 1172); conditions: HepG2 viability, higher = more signal
[2] = budding yeast growth changes without added modifier – OD600, strain BY4716, 24 h, basal condition, primary screen (AID 1173); conditions: S. cerevisiae BY4716 growth, OD600, 24 h; higher = more signal, called active from +8 up or from −8 down
[3] = viability profiling in MM1S myeloma cells – cell-based, resazurin fluorescence, basal, 24 h, PK04 Diversity Set, profiling panel (AID 1174); conditions: higher = more signal, called active from +8 up or from −8 down;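 also: MM1S multiple myeloma cell line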
[4] = biological target: Dihydroorotate dehydrogenase (quinone), mitochondrial (Plasmodium falciparum (isolate 3D7)) (UniProt Q08210); test: inhibition of P. falciparum DHODH – biochemical, C-terminal His tag, absorbance 600 nm, primary screen (AID 1175); conditions: PfDHODH enzyme, DCIP absorbance 600 nm; higher = more signal, called active from +8 up or from −8 down;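 also: recombinant parasite enzyme with a five histidine tag at its C terminus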
[5] = inhibition of PAO1 biofilm formation – strain PAO1, LB-PBS medium, absorbance 600 nm, primary screen (AID 1176); conditions: P. aeruginosa PAO1 growth/biofilm, A600, 12 h; higher = more signal
[6] = growth modulation of vineyard yeast isolate – strain RM11-1a, OD600, basal, 24 h, primary screen (AID 1177);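 also: cultures grown under basal conditions with no added stressor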; conditions: S. cerevisiae RM11-1a growth, OD600, 24 h; higher = more signal, called active from +8 up or from −8 down
[7] = growth of efflux-deficient E. coli DRC39 – strain DRC39, OD650, 24 h, E. coli filamentation inducers, primary screen (AID 1178);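 also: growth measured as culture turbidity by optical density at 650 nm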; conditions: E. coli DRC39 acrAB, higher = more signal, called active from +8 up or from −8 down
[8] = growth of efflux-deficient E. coli DRC39 – strain DRC39, OD650, 48 h, E. coli filamentation inducers, primary screen (AID 1179);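 also: screen aims at cell division blockers that make cells filament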; conditions: E. coli DRC39 delta-acrAB growth, higher = more signal, called active from +8 up or from −8 down
[9] = viability profiling in RPMI8226 myeloma cells – cell-based, resazurin fluorescence, basal, 24 h, PK04 Diversity Set, profiling panel (AID 1180); conditions: higher = more signal;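 also: RPMI8826 multiple myeloma cell line at 5000 cells per well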
[10] = biological target: E3 ubiquitin-protein ligase XIAP (Homo sapiens) (UniProt P98170); test: small molecules binding XIAP protein – biophysical, small-molecule microarray, fluorescence 635 nm, primary screen (AID 1181); conditions: higher = more signal;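 also: score merges 667 nm emission and signal to noise over triplicate slides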
[11] = test system: XIP peptide (Xip251-270) binding; test: XIP fragment 251-270 binding compounds – biochemical, small-molecule microarray, fluorescence 635/667 nm, 0.1 µg/mL protein, primary screen (AID 1182); conditions: fluorescent protein binding, 635 nm, higher = more signal, called active from +8 up or from −8 down
XIP peptide (Xip251-270) = test: compounds binding XIP fragment 251-270 – biochemical, small-molecule microarray, fluorescence 635/667 nm, 0.5 µg/mL protein, primary screen (AID 1183); conditions: fluorescence 635 nm, higher = more signal
[12] = blood-stage malaria parasite viability loss – strain 3D7, DAPI fluorescence, 100 nL, primary screen (AID 1184);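 also: parasites grown inside human red blood cells in medium with human serum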; conditions: P. falciparum 3D7 growth, 3 d, higher = more signal
[13] = biological target: Homeobox protein Hox-A13 (Mus musculus) (UniProt Q62424); test: disruptors of Hoxa13 oligonucleotide interaction – biochemical, fluorescence polarization, labeled oligonucleotide, primary screen (AID 1185); conditions: Hoxa13:DNA binding, 15 min, higher = more signal, called active from +8 up or from −8 down
[14] = blockers of DNA damage checkpoint Chk1 activation – imaging, HeLa, hydroxyurea, phospho-Chk1 antibody, percent positive cells, primary screen (AID 1186); conditions: hydroxyurea-induced phospho-Chk1 immunofluorescence imaging, higher = more signal
[15] = blockers of DNA damage checkpoint Chk1 activation – imaging, HeLa, hydroxyurea, phospho-Chk1 nuclear intensity, primary screen (AID 1187); conditions: hydroxyurea-induced phospho-Chk1 immunofluorescence imaging, higher = more signal

Homeobox protein Hox-A13 (Mus musculus), sequence (Q62424 whole entry, looked up): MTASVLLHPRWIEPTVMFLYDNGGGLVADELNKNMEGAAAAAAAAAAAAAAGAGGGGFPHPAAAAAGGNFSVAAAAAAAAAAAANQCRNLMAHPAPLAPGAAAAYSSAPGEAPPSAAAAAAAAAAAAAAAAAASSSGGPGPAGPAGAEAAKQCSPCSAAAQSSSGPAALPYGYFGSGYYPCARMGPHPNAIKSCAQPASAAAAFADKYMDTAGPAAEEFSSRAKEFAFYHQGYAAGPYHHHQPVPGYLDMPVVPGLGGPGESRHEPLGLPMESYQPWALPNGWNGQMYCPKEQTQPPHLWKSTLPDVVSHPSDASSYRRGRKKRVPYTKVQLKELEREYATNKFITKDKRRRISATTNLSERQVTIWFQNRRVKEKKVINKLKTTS
Dihydroorotate dehydrogenase (quinone), mitochondrial (Plasmodium falciparum (isolate 3D7)), sequence (Q08210 whole entry, looked up): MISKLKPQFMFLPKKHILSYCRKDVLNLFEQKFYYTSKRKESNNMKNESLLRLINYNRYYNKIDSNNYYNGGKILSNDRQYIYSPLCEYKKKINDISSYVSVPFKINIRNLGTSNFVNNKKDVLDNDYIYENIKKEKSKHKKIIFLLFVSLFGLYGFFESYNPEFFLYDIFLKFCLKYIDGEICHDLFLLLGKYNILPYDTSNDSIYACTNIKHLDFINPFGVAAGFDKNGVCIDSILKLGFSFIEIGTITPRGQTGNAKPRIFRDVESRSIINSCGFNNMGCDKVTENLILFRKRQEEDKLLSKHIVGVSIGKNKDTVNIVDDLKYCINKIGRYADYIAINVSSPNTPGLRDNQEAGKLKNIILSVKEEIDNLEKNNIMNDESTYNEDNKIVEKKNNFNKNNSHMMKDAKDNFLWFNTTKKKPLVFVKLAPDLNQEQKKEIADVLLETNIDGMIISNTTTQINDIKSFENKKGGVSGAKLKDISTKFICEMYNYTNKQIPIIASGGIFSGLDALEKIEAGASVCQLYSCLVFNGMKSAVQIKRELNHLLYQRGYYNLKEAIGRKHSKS
E3 ubiquitin-protein ligase XIAP (Homo sapiens), sequence (P98170 whole entry, looked up, the tested form may be a part): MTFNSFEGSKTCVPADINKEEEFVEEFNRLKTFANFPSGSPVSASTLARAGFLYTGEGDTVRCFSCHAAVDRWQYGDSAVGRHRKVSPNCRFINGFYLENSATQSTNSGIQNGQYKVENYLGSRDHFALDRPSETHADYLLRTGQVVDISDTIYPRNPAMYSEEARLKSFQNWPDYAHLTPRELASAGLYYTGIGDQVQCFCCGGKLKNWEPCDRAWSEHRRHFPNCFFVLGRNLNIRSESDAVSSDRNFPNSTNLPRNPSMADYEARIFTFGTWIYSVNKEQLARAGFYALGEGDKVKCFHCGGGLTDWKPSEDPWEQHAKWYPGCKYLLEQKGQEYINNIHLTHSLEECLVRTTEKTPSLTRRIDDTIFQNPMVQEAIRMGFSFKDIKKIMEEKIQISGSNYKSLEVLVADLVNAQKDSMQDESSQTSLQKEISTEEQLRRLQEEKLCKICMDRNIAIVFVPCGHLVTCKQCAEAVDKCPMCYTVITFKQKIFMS

Row | Structure (SMILES) | z-score [1] | z-score [2] | z-score [3] | composite z-score [4] | z-score [5] | z-score [6] | z-score [7] | z-score [8] | z-score [9] | composite z-score [10] | composite z-score [11] | composite z-score (XIP peptide (Xip251-270)) | z-score [12] | z-score [13] | z-score [14] | z-score [15]
1 | O=C1O[C@H](c2ccccc2)[C@H](c2ccccc2)N2[C@H]1[C@@H](C(=O)NC[C@H](O)c1ccccc1)[C@]1(C(=O)Nc3ccc(C#CC4(O)CCCCCC4)cc31)[C@H]2c1ccc(OCCO)cc1 | -0.148 | 0.359 (inactive) | -0.15 (inactive) | -1.82 (inactive) | 1.9 (inactive) | 1.68 (inactive) | 1.66 (inactive) | 0.855 (inactive) | 0.931 | -0.168 | -0.342 (inactive) | 0.799 | -1.45 | 0.199 (inactive) | -0.309 (inactive) | -0.412 (inactive)
2 | CC(=O)NCCCC[C@@H]1NC(=O)[C@H]2C[C@@H](C(=O)NCCCCCCN(C)C)[C@@H](c3cccc(OCCO)c3)N2C1=O | -0.526 | -1.16 (inactive) | -0.143 (inactive) | -0.0259 (inactive) | 0.42 (inactive) | -0.0243 (inactive) | 0.617 (inactive) | -0.197 (inactive) | -0.696 | -0.0067 | 2.96 (inactive) | 0.882 | -0.0473 | -2.84 (inactive) | 0.181 (inactive) | 0.733 (inactive)
3 | COc1ccc([Si](C)(C)[C@@H]2[C@@H](CCO)O[C@]3(C(=O)N(Cc4ccc(NC(=O)[C@H](C)O)cc4)c4ccccc43)[C@H]2C)cc1 | -1.84 | -0.177 (inactive) | -6.71 (inactive) | -1.07 (inactive) | -0.717 (inactive) | 3.7 (inactive) | 1.26 (inactive) | 0.335 (inactive) | -5.69 | -0.0497 | 0.894 (inactive) | 0.752 | -2.79 | -4.05 (inactive) | -1.42 (inactive) | -1.27 (inactive)
4 | COc1ccc([Si](C)(C)[C@@H]2[C@@H](CC(=O)N(CCO)Cc3ccccc3)O[C@]3(C(=O)N(Cc4cccc(N5CCC5=O)c4)c4ccccc43)[C@H]2C)cc1 | -1.51 | 0.328 (inactive) | -2.9 (inactive) | -0.645 (inactive) | 0.708 (inactive) | 1.32 (inactive) | 0.882 (inactive) | -0.0661 (inactive) | -2.08 | 0.154 | 1.09 (inactive) | 0.756 | -2.5 | -1.54 (inactive) | -0.0556 (inactive) | -0.0513 (inactive)
5 | CCN1C(C)=C(C(=O)OC)[C@@H](c2ccccc2)N2C(=O)[C@@]3(C(=O)OC)O[C@@]12[C@@H]1C(=O)N(C)C(=O)[C@@H]13 | 0.976 | -0.684 (inactive) | 0.947 (inactive) | 1.18 (inactive) | – | 0.335 (inactive) | -0.234 (inactive) | -0.992 (inactive) | 1.09 | -0.0454 | 1.38 (inactive) | 0.87 | -0.138 | -0.663 (inactive) | – | –
6 | C=CCC(OC(C)=O)[C@@H]1[C@@H](N(Cc2ccc(-c3ccccc3)cc2)C(=O)c2ccc(-c3ccccc3)cc2)c2cc(OCCCO)ccc2N1C(=O)Cc1ccc(OC)cc1 (some centres not stated) | -0.149 | 0.335 (inactive) | 0.108 (inactive) | -0.979 (inactive) | 0.0429 (inactive) | -1.14 (inactive) | -0.0223 (inactive) | 0.185 (inactive) | 0.202 | -0.0596 | 0.195 (inactive) | -0.126 | -0.314 | -1.31 (inactive) | -0.282 (inactive) | -0.47 (inactive)
7 | NC(=O)[C@H]1[C@@H]2C(=O)O[C@@H](c3ccccc3)[C@@H](c3ccccc3)N2[C@@H](c2ccc(O)cc2)[C@]12C(=O)Nc1ccc(C#CCCO)cc12 | -0.744 | -0.383 (inactive) | -0.354 (inactive) | -0.25 (inactive) | -0.0604 (inactive) | -1.03 (inactive) | -0.847 (inactive) | -1.18 (inactive) | -0.616 | 0.135 | -0.0876 (inactive) | -0.413 | -0.629 | -5.7 (inactive) | -0.0158 (inactive) | -0.651 (inactive)
8 | CCOC(=O)C1=CCC(c2cccc3ccccc23)N(S(=O)(=O)c2ccc(C)cc2)C1 (configuration not stated) | -0.739 | 0.66 (inactive) | -1.56 (inactive) | -0.384 (inactive) | 0.518 (inactive) | -0.225 (inactive) | -0.601 (inactive) | 0.0759 (inactive) | -3.43 | 0.397 | 0.225 (inactive) | 0.449 | -1.77 | -1.57 (inactive) | 0.18 (inactive) | -0.129 (inactive)
9 | C=C(COC)C(=O)CC[C@H](OC(=O)c1ccccc1-c1ccccc1C(=O)O)c1cccc(OCCO)c1 | -1.06 | -17.1 (active) | -0.805 (inactive) | -6.66 (inactive) | 1.99 (inactive) | -5.09 (inactive) | -1.27 (inactive) | -1.04 (inactive) | -0.858 | 0.511 | 0.437 (inactive) | 0.569 | -0.034 | -4.76 (inactive) | 0.369 (inactive) | 0.258 (inactive)
10 | CCCC=C(CCC)[C@@H](NS(=O)(=O)c1cccc(C(F)(F)F)c1)c1ccc(C(=O)OC)cc1 | 1.18 | 0.661 (inactive) | 0.179 (inactive) | -0.237 (inactive) | -0.94 (inactive) | -0.279 (inactive) | -0.0305 (inactive) | -0.0262 (inactive) | -0.16 | 0.0506 | 0.0637 (inactive) | 0.377 | 0.551 | -1.64 (inactive) | 0.0948 (inactive) | -0.275 (inactive)
